Experimental data from PubChem BioAssay (NCATS).
Inconclusive results are not listed. Activity calls are given as the source filed them. The call rests on the fitted dose curve; in most records, active means well fitted cell-killing curve with a large enough effect; inconclusive means small, poorly fitted or top-dose-only effect; inactive means no such curve, though single readings can be large or run the other way.

Assay: qHTS of pediatric cancer cell lines to identify multiple opportunities for drug repurposing: Primary screen for LAN-5 cells (AID 1347100)
Conditions: LAN-5 neuroblastoma viability, CellTiter-Glo luminescence, 48 h; series mostly up to 46 µM; activity change, negative = cytotoxic: at the top concentration
From the text: Drug repurposing or repositioning has been offered as a strategy for drug development in oncology programs. This approach has special potential for childhood cancers and other rare or orphan diseases, where the expected return on new drug development has been a disincentive to pharmaceuticals.
In this project we exploit the poly-pharmacology of drugs to discover new indications via phenotypic screening of a panel of 19 well-characterized cell lines derived from solid tumors seen in children and adolescents. The goal is to identify approved drugs with previously unrecognized anticancer properties that has the potential to reveal new mechanisms and biological processes involved in carcinogenesis or drug resistance. We employed a titration-based paradigm (quantitative high-throughput screening or qHTS), where all compounds were tested at multiple concentrations for their effect on cell viability. Concentration-response curves (CRCs) were derived directly from the primary screen, and both potency and efficacy values were used to identify compounds with robust bioactivity profiles. We screened the NIH Chemical Genomics Center (NCGC) Pharmaceutical Collection (NPC) and Mechanism Interrogation Plate (MIPE) small molecule collections of approved and investigational compounds against these cell lines; and measured metabolically active cells after 48 hours of compound treatment as a proxy for cell viability.
Assay Submitter: Nathalia J. Martinez, National Center for Advancing Translational Sciences, National Institutes of Health, Rockville, MD, USA; email: natalia.martinez@nih.gov
[1] Shen, M et al. Quantitative high-throughput phenotypic screening of pediatric cancer cell lines identifies multiple opportunities for drug repurposing. Oncotarget 2017 Dec 19;9(4):4758-4772. PMID 29435139.
The cells were obtained from University of North Carolina (UNC), Pediatric Preclinical Testing Program (PPT), and Coriell Institute (CI).
qHTS cell viability assay:
Cells were assayed in growth media at a density of 500-1,000 cells/well. Five microliters of cells were dispensed into 1,536-well, white, solid-bottom, TC-treated plates (Greiner Bio One) using a multidrop dispenser and incubated at 37 degrees C, 5% CO2, under a humidified atmosphere for 5 hours. Twenty-three nanoliters of compounds and controls (neutral control DMSO or positive control bortezomib at final concentration of 2.3 µM) were subsequently transferred by Kalypsys pintool. For primary screens, the MIPE collection was tested at 11-point dilutions (final concentrations range from 0.78 nM to 46 µM) and the NPC collection at 8-point dilutions (final concentrations range from 0.59 nM to 46 µM). Compounds tested in follow-up screens were assayed at 11-point dilutions. Cells were incubated for 48 hours, followed by addition of 3 µL of CellTiter-Glo (Promega). After a 15 min incubation at room temperature, samples were analyzed for luminescence intensity using a ViewLux High-throughput CCD imager equipped with clear filters.

SMILES | activity change, negative = cytotoxic
Cc1ccsc1/C=C/C1=NCCCN1C | -2.58% (inactive)
Cc1c(N(C)C)c(=O)n(-c2ccccc2)n1C | 18.1% (inactive)
Cc1c(C)c2c(c(C)c1OC(=O)c1cccnc1)CC[C@@](C)(CCC[C@H](C)CCC[C@H](C)CCCC(C)C)O2 | -6.92% (inactive)
C=CCOc1ccccc1OCC(O)CNC(C)C (stereo not given) | -0.928% (inactive)
COc1ccc(NS(=O)(=O)c2ccc(N)cc2)nn1 | 13.1% (inactive)
O=C(O)c1ccccc1OP(=O)(O)O | 22.3% (inactive)
O=C(NCN1CCOCC1)c1cnccn1 | -14.8% (inactive)
C=CCNC(N)=S | 32.7% (inactive)
Cc1cc(C)c(NC(=O)CN(CC(=O)O)CC(=O)O)c(C)c1Br | -0.482% (inactive)
C=CCSCC1Nc2cc(Cl)c(S(N)(=O)=O)cc2S(=O)(=O)N1 (stereo not given) | 1.59% (inactive)
CC(C(=O)O)c1ccc2c(c1)Cc1cccnc1O2 (stereo not given) | 17.9% (inactive)
CC(=O)OCC(=O)[C@@]1(O)CC[C@H]2[C@@H]3CCC4=CC(=O)C=C[C@]4(C)[C@@]3(F)[C@@H](O)C[C@@]21C | 13.9% (inactive)
O=C(CN1CCNCC1)NC1CCCCC1 | -7.95% (inactive)
Cn1c(=O)c2c(ncn2CCO)n(C)c1=O | -18.5% (inactive)
CC(=O)Nc1ccccc1 | 8.17% (inactive)
NC(=O)N[C@@H](CCC(=O)O)C(=O)O | 29.2% (inactive)
O=C(O)C(S)C(S)C(=O)O (stereo not given) | 16.5% (inactive)
Nc1ncnc(Nc2ccccc2)n1 | -2.42% (inactive)
CC(=O)OC[C@H]1O[C@@](COC(C)=O)(O[C@H]2O[C@H](COC(C)=O)[C@@H](OC(C)=O)[C@H](OC(C)=O)[C@H]2OC(C)=O)[C@@H](OC(C)=O)[C@@H]1OC(C)=O | -3.55% (inactive)
COc1ccccc1OC(=O)Oc1ccccc1OC | 26.3% (inactive)

SMILES | activity change, negative = cytotoxic
NC(=O)c1ccc([N+](=O)[O-])cc1Cl | 25.8% (inactive)
c1ccc2[nH]ccc2c1 | 2.85% (inactive)
CC1CC(OC(=O)c2ccccc2O)CC(C)(C)C1 (stereo not given) | -6.6% (inactive)
CCCCCCCCCCCCCCCCC(C(=O)O)C(O)(CC(=O)O)C(=O)O (stereo not given) | 23.4% (inactive)
CC(C)CCCC(C)CCCC(C)CCCCC(C)CCCC(C)CCCC(C)C (stereo not given) | 28.6% (inactive)
CC(=O)SC[C@@H](Cc1ccccc1)C(=O)NCC(=O)OCc1ccccc1 | 15.6% (inactive)
Nc1ccncc1N | 17.4% (inactive)
NCc1ccc(S(N)(=O)=O)cc1 | -5.2% (inactive)
Cc1cc(-n2nc3ccc(Cl)cc3n2)c(O)c(C(C)(C)C)c1 | 26.6% (inactive)
Cc1cccc(Nc2ccccc2C(=O)O)c1C | 18.6% (inactive)
C[C@@H](c1ncncc1F)C(O)(Cn1cncn1)c1ccc(F)cc1F (stereo not given in full) | 8.15% (inactive)
Cc1ccc(S(=O)(=O)NC(=O)NC2CCCCC2)cc1 | 10% (inactive)
O=C(O)Cn1c(C(=O)Nc2nc(-c3ccccc3Cl)cs2)cc2ccccc21 | -9.64% (inactive)
Cc1cc(=O)[nH]c(=S)[nH]1 | 17.3% (inactive)
NC(N)=NS(=O)(=O)c1ccc(N)cc1 | 11.1% (inactive)
CC(=O)N1C[C@H](O)C[C@H]1C(=O)O | 21.3% (inactive)
CC(C)CCOC(=O)c1ccc(N(C)C)cc1 | 15.8% (inactive)
O=C(O)c1ccc[n+]([O-])c1 | 17.3% (inactive)
CC(=O)N(CC(O)CN(C(C)=O)c1c(I)c(C(=O)NCC(O)CO)c(I)c(C(=O)NCC(O)CO)c1I)c1c(I)c(C(=O)NCC(O)CO)c(I)c(C(=O)NCC(O)CO)c1I (stereo not given) | 0.693% (inactive)
CC(C)=CCC/C(C)=C/CO | 4.49% (inactive)
